Shown are actives, neighbours in structure and some others; about 17% of the full set was active somewhere.
TDP1 cell CPT – qHTS for Inhibitors of human tyrosyl-DNA phosphodiesterase 1 (TDP1): qHTS in cells in presence of CPT; 420,000 compounds, 12% hits; Potency, µM (titrated, usually from 46.2 µM), without a hit: at the top dose activity change, negative = growth inhibition, usual class: inhibitors; chicken DT40 Tdp1-/-;hTDP1 cells + 20 nM CPT, ATP luminescence, 48 h; further: on the % scale 0 is the no-effect control and ±100 the full control effect; nearly all actives have a fitted effect of over 55% in size
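Chicken DT40 Tdp1-/- cells complemented with human TDP1, 400 cells/well, exposed to compounds plus 20 nM camptothecin for at least 48 h at 37 C; viability read as ATP content by CellTiter-Glo luminescence.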
TGFb inhibitor – qHTS for Inhibitors of TGF-b | HepG2 CAGA-GFP TGF-b/SMAD3 reporter, GFP fluorescence, 18 h; TGF-beta stimulated, 500 pg/mL final | Potency, µM (doses to about 46.1 µM), for inactives: at the top dose activity, negative = inhibition, usual class: inhibitors | 410,000 compounds, 1.2% hits | AID 588855, 2011; further: on the % scale 0 is the no-effect control and ±100 the full control effect; nearly all actives have a fitted effect of over 65% in size
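First, reporter cells (HEPG2 CAGA-GFP) rested 2 h at 37 degrees C. Next, compounds were pinned in and TGF-beta added to 500 pg/mL final. After 18 h, GFP was imaged per cell and summed per well.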
S2 tox – Viability Counterscreen for Primary qHTS for Inhibitors of ATXN expression. AID 651635, 2014. S2 cells (HEK-293 line with an ATXN2-luciferase reporter) viability, CellTiter-Fluor protease fluorescence, 24 h. 400,000 compounds, 0.49% hits. Potency, µM (series often up to 56.7 µM), usual class: cytotoxic; further: nearly all actives have a fitted effect of over 40% in size
ATXN2 expr inh – Primary qHTS for Inhibitors of ATXN expression | HEK-293 ATXN2-luciferase reporter, luminescence, 24 h | Potency, µM (highest dose often 57 µM), without a hit: at the highest dose activity change, negative = inhibition, usual class: inhibitors | 360,000 compounds, 0.72% hits | AID 1745845, 2022; further: on the % scale 0 is the no-effect control and ±100 the full control effect; nearly all actives have a fitted effect of over 55% in size
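ATXN2-luciferase reporter cells (luciferase flanked by upstream and downstream ATXN2 gene portions) were treated 24 h at 37 °C with compounds at up to 57 uM. SteadyGlo luminescence gave expression; GF-AFC fluorescence gave viability.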
TDP1 cell noCPT – qHTS for Inhibitors of human tyrosyl-DNA phosphodiesterase 1 (TDP1): qHTS in cells in absence of CPT. DT40 Tdp1-/- hTDP1 cells, no CPT, ATP luminescence, 48 h. Potency, µM (titrated, usually from 46.2 µM), without a hit: top-dose activity change, negative = growth inhibition, hits mostly inhibitors. 420,000 compounds, 15% hits; further: on the % scale 0 is the no-effect control and ±100 the full control effect; nearly all actives have a fitted effect of over 55% in size
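Chicken DT40 Tdp1-/- cells stably complemented with human TDP1 were seeded at 400 cells/well with DMSO in place of 20 nM camptothecin. After compound pinning, cells grew at least 48 hr at 37 °C; viability read by CellTiter-Glo luminescence.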
HepG2 tox – qHTS for Inhibitors of TGF-b: Cytotox Counterscreen; AID 588856, 2011; Potency, µM (series often up to 46.1 µM), for the others: at the top dose activity change, negative = cytotoxicity, actives largely listed as cytotoxic; HepG2 CAGA-GFP viability, ATP luminescence, 18 h; 410,000 compounds, 0.76% hits
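HepG2 CAGA-GFP cells (1000/well, DMEM with 1% FBS) received compound, then TGF-beta at 500 pg/mL final, and were incubated 18 hours at 37 degrees C. Viability was read by CellTiter-Glo luminescence. Media-only wells were set as complete cell-killing and DMSO as no toxicity.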
Active calls of the source: *; i = inactive; ? = inconclusive; . = no result given; [ ] = another dose, or the depositor's remark. The call rests on the fitted dose curve; in most records, active means well fitted curve in the direction sought with a large enough effect; inconclusive means small, poorly fitted or top-dose-only effect, or another doubt; inactive means no such curve, though single readings can be large; an effect the other way counts as inactive or inconclusive. Potency means the concentration at half of the fitted maximal effect.

SMILES	TDP1 cell CPT	TGFb inhibitor	S2 tox	ATXN2 expr inh	TDP1 cell noCPT	HepG2 tox
COc1cc(C(=O)Oc2cccc(/C=N/NC(=O)c3cc(C)[nH]n3)c2)cc(OC)c1OC	?	11%	i	8%	21µM*	-2%
CCN1CCN(C(=O)N(CC(=O)Nc2ccc(C(N)=O)cc2)S(=O)(=O)c2ccc(C)cc2)CC1	-6%	8%	i	-6%	-1%	16%
COc1ccc(S(=O)(=O)N(C)CC(=O)N2CCN(c3ccc(F)cc3)CC2)cc1OC	?	-1%	i	-11%	22µM*	-13%
O=C(C1c2ccccc2Oc2ccccc21)N1CCN(c2ccc(Cl)cc2)CC1	?	-8%	?	-28%	15µM*	-18%
CC(=O)c1cccc(NC(=O)c2nc(-c3ccccc3)oc2C)c1	?	-26%	i	-28%	15µM*	5%
O=C1c2ccccc2C(=O)N1OCc1ccccc1[N+](=O)[O-]	-4%	1%	i	-3%	-2%	-18%
O=C(NCc1ccc(Cl)cc1)[C@@H]1CCCN1S(=O)(=O)c1ccc(Cl)cc1	?	-20%	i	3%	?	68%
O=C(NCC(=O)N1CCN(C/C=C/c2ccccc2)CC1)c1ccc(OC(F)F)cc1	?	-20%	i	-29%	15µM*	-20%
CC(=O)CC(c1ccccc1)S(=O)(=O)c1ccc([N+](=O)[O-])cc1 (centres undefined)	-2%	0%	i	0%	2%	-5%
Cc1cccc(N2CC(c3nc4ccccc4n3CCC3CCCCC3)CC2=O)c1 (centres undefined)	?	?	i	-4%	18µM*	-2%
Cn1cc(/C=N/NC(N)=S)c2ccccc21	13µM*	?	i	7%	3.3µM*	-18%
COc1ccc(NC(=O)c2ccc(-c3nc(COc4ccccc4)c(C)o3)cc2)cc1	-7%	0%	.	.	-12%	1%
CC(C)(C)c1ccc(C(=O)N2CCC(=O)N(C(COCc3ccccc3)Cc3ccccc3)CC2)cc1 (centres undefined)	15µM*	?	.	?	21µM*	-61%
CCOCCCNC(=S)N1CCCN(c2nc3cc(C)cc(C)c3cc2C#N)CC1	18µM*	-38%	.	?	21µM*	-22%
COc1ccc(C(c2nnnn2Cc2ccccc2)N2CCN(C/C=C/c3ccccc3)CC2)cc1 (centres undefined)	?	?	?	?	15µM*	-15%
CON(C)C(=O)CCC1CCCN1C(=O)OC(C)(C)C (centres undefined)	-7%	12%	i	-1%	-5%	6%
COc1cc2c(C(=O)N3CCN(c4ccccc4F)CC3)cn(C)c(=O)c2cc1OC	-8%	14%	?	.	-24%	15%
CC(C)(C)n1nnnc1C(c1cc2cc3c(cc2[nH]c1=O)OCCO3)N1CCSCC1 (centres undefined)	-23%	7%	?	28%	-15%	-17%
C=C(C)[C@@H]1CC[C@]2(C)CC[C@]3(C)[C@H](CC[C@@H]4[C@@]5(C)CC[C@H](O)C(C)(C)[C@H]5CC[C@]43C)[C@@H]12	.	.	.	5%	.	.
CC1=NN(C(N)=S)C(=O)C1N=Nc1ccccc1 (centres undefined)	?	-13%	?	.	?	-2%
COc1cc2c(NC3CCN(C)CC3)nc(N3CCCN(C)CC3)nc2cc1OCCCCC(N)=O	8%	.	.	.	-12%	.
CCOC(=O)N1CCN(C(=O)CSc2nc3c([nH]c4ccccc43)c(=O)n2CC)CC1	?	?	?	9%	15µM*	-38%
COc1cc([N+](=O)[O-])ccc1NC(=O)N1CCC2(CC1)Nc1ccccc1-n1cccc12	?	4%	.	.	?	-11%
C[C@]12C=CC(=O)N[C@@H]1CC[C@@H]1[C@@H]2CC[C@]2(C)[C@@H](C(=O)Nc3cc(C(F)(F)F)ccc3C(F)(F)F)CC[C@@H]12	-13%	.	.	.	-11%	.
CCc1nc2ccc(C(=O)NCCCN(C)C)cn2c1N(CC)CCOC	2%	37%	i	13%	2%	0%
SMILES	TDP1 cell CPT	TGFb inhibitor	S2 tox	ATXN2 expr inh	TDP1 cell noCPT	HepG2 tox
CC(C)(C)S(=O)N1Cc2cc(C(=O)NCC(F)(F)F)nc(-c3cccc(-c4cccc(F)c4)c3)c2[C@H]1CCO (some centres undefined)	?	?	?	0%	21µM*	-8%
C=CCn1c(SCC(=O)N2CCN(c3ccccc3)CC2)nc2c([nH]c3ccccc32)c1=O	16µM*	1%	?	-14%	12µM*	-1%
O=C1[C@H]2[C@@H](c3ccccc3)N[C@]3(CCCN(Cc4ccc(Cl)cc4)C3=O)[C@H]2C(=O)N1Cc1ccccc1	23µM*	4%	i	-23%	8.2µM*	-25%
COc1cc2sc3cc(NCc4ccc(C)o4)ccc3c(=O)c2cc1OC	?	-10%	i	10%	15µM*	-19%
CCOC(=O)c1cc2c(=O)n3cccc(C)c3nc2n(Cc2ccco2)c1=NC(=O)c1cccnc1	16µM*	17%	?	6%	?	-2%
COc1cc(/C=N/Nc2nc(C)cc(C)n2)ccc1O	0%	-7%	?	.	1%	-25%
COc1ccc(Cn2ccnc2SCC(=O)Nc2ccccc2F)cc1	-16%	-3%	i	-3%	-12%	-10%
CCCOc1ccccc1NC(=O)c1c(-c2ccccc2)noc1C	?	?	i	-21%	8.2µM*	-10%
O=C(CSC1=Nc2ccccc2C2=NC(Cc3ccccc3)C(=O)N12)Nc1ccccc1C(F)(F)F (centres undefined)	?	0%	?	1%	26µM*	-4%
CCCCN(C)C(=O)CSc1nc2ccccc2nc1Cc1ccc(C)cc1	?	?	?	?	16µM*	-40%
Cc1ccc(NC(=O)C(=O)NCC2CCCN2S(=O)(=O)c2cccs2)cc1 (centres undefined)	?	-28%	?	0%	?	-3%
CCCCCCCCCCCCC/C=C/[C@@H](O)[C@H](CO)NC(C)=O	-15%[4.12 µM]	.	.	.	?	.
O=C1C=C(c2ccc(Cl)c(C(F)(F)F)c2)C[C@@H](c2ccc3c(c2)OCO3)C1	?	?	i	-24%	?	-22%
CS(=O)(=O)N1CCN(c2ccc(NC(=O)c3cc4ccccc4o3)cc2)CC1	-26%	-7%	i	8%	5%	-1%
O=C(CCNS(=O)(=O)c1ccccc1C(F)(F)F)N1CCN(c2ccccc2O)CC1	?	-2%	i	7%	?	-4%

High-throughput results as filed in PubChem BioAssay.
